This is an account of results in PubChem BioAssay (Tox21).

Records with an inconclusive call do not appear. Activity calls are given as the source filed them. Calls come from the whole dose curve; as a rule, active = well fitted activation curve with a large enough effect in the repeat runs; inconclusive = weak or mixed curves; inactive = flat fitted curve, though single readings scatter.
% is set by controls: 0 for no effect and ±100 for the full control effect.

This test can be described thus: A CellTox Green Cytotoxicity Assay to monitor cytotoxicity in HEK293 cells - 16 hour (AID 1224888). Note: nearly all actives have a fitted effect of over 35% in size. The note with it: CellTox Green fluorescence, active compounds read high; series mostly up to 76.8 µM; activity change: at the top concentration. From the text:
National Center for Advancing Translational Sciences [NCATS]
NIH Chemical Genomics Center [NCGC]
U.S. Environmental Protection Agency [EPA]
National Institutes of Environmental Health Sciences [NIEHS]
National Toxicology Program [NTP]
Cell-based models are critical for drug discovery. Determining the natural cytotoxic effects resulting from test compounds is an essential research activity. A CellTox Green Cytotoxicity Assay to monitor cytotoxicity in real time of continues cell culture during 40 hours of the compound treatment was used to screen Tox21 10K library compounds in Hek293 cells. CellTox Green Cytotoxicity Assay is a nonlytic, homogeneous, biofluorescent method to measure cytotoxicity in cell culture after experimental manipulation. The assay system uses a proprietary asymmetric cyanine dye that is excluded from viable cells but preferentially stains the dead cell's DNA. […] Viable cells produce no appreciable increases in fluorescence. Therefore, the fluorescence signal produced by the binding interaction with dead cell DNA is proportional to cytotoxicity.
The mixture of Hek293 cell suspension and reagents were dispensed at 600cells/6 ul/well in 1536-well tissue culture treated black solid bottom plates using a Multidrop dispenser. After the assay plates were incubated at a 37 C/5% CO2 incubator for 5 hours, 23 nL of compounds dissolved in DMSO, positive and negative controls was transferred to the assay plate by a pintool work station. The plates were incubated at 37 C for 40 hours. The fluorescence intensity were measured at 0h, 8h, 16h, 24h, 32h and 40h time points using ViewLux plate reader during compound treatment.
`C#C[C@]1(O)CC[C@H]2[C@@H]3CCC4=CC(=O)CC[C@@H]4[C@H]3CC[C@@]21C`: the outcome was inactive. As to `c1ccc(OCCOc2ccccc2)cc1`, the call was inactive.

On to `N[C@@H](Cc1cc(I)c(Oc2cc(I)c(O)c(I)c2)c(I)c1)C(=O)O`, for which the outcome was inactive. Still for that read-out and setting: as for `c1ccc2c(c1)ccc1ccccc12`, the entry is “inactive”; as for `CC(C)c1ccc(S(=O)(=O)O)cc1`, “inactive”; as for `O=C1CCC(N2C(=O)c3ccccc3C2=O)C(=O)N1` (stereo not given), “inactive”.

With `O=c1[nH]nnc2ccccc12`, the result was inactive. With `CCCCCCCCC/C=C/CC1CC(=O)OC1=O` (stereo not given), the result was inactive. Same read-out and setting: for `CC(=O)Nc1cccc(O)c1` the value was “inactive”; for `O=C(CC(C(=O)OC1CCCCC1)S(=O)(=O)O)OC1CCCCC1` (stereo not given), “inactive”; for `Fc1ccc(Br)cc1`, “inactive”. As for `C=C(C)C(=O)Nc1ccc(Cl)c(Cl)c1`, the result was inactive. On the same count and under the same terms, as for `CC(=O)OCC(=O)[C@@]12N=C(C)O[C@@H]1C[C@H]1[C@@H]3CCC4=CC(=O)C=C[C@]4(C)[C@H]3[C@@H](O)C[C@@]12C`, the entry is “inactive”. Consider `O=C(O)c1ccc2c(c1)C(=O)OC2=O`, for which the “activity change” value was -5.64% (inactive).

On to `CC1CCC2CC1C2(C)C` (stereo not given), for which the outcome was inactive. Same read-out and setting: for `CC(=O)CC(=O)Nc1ccccc1` the value was “inactive”; for `CCCCC(CC)COC(=O)CS` (stereo not given), “inactive”. Turning to `CC[C@H](C)C(=O)O[C@H]1C[C@@H](C)C=C2C=C[C@H](C)[C@H](CC[C@@H]3C[C@@H](O)CC(=O)O3)[C@H]21`, the “activity change” value was -1.29% (inactive). As for `CC(C)(N)CO`, the outcome was inactive. Turning to `Cc1cccc(O)c1`, the molecule was classed as inactive. The same measure, in the same setting: for `FC(F)(F)c1ccc(Cl)c(Cl)c1` the value was “inactive”; for `O=C=NCCCCCCN=C=O`, “inactive”. The same measure, in the same setting: as for `Cc1occc(=O)c1O`, the entry is “inactive”; as for `Cc1ccc(S(N)(=O)=O)cc1`, “inactive”. `CCCCCCCCCCCCc1ccccc1`: the molecule was called inactive. Same read-out and setting: as for `COCCCOc1ccnc(CS(=O)c2nc3ccccc3[nH]2)c1C` (stereo not given), the entry is “inactive”; as for `CCc1ccc(CCOc2ccc(CC3SC(=O)NC3=O)cc2)nc1` (stereo not given), “inactive”. Still for that read-out and setting: for `CN(C)CCCN` the value was “inactive”; for `CCCCCCCCCCCCCCCO`, “inactive”. Same read-out and setting: for `CCN(CC)c1ccc(C(=O)c2ccccc2C(=O)O)c(O)c1` the value was “inactive”; for `c1c[nH]cn1`, “inactive”. For the molecule `CCCCCCCCCCCCOCCO`, the molecule was classed as inactive.

In the case of `O=C(O)c1ccc(C(=O)O)cc1`, the outcome was inactive. Same read-out and setting: for `C=CCOC(=O)c1ccccc1C(=O)OCC=C` the value was “inactive”; for `CCOC(=O)NNc1nncc2ccccc12`, “inactive”. `C#CCN(C)Cc1ccccc1`: the outcome was inactive. Still for that read-out and setting: as for `CCCCCOC(C)=O`, the entry is “inactive”. The same measure, in the same setting: for `Nc1ccccc1[N+](=O)[O-]` the value was “inactive”; for `CCCCC(CC)CO` (stereo not given), “inactive”; for `CC(=O)c1ccccc1`, “inactive”.
